# Measured values as given in PubChem BioAssay (NCATS).
# Records with an inconclusive call do not appear. A call without a number means that no potency is given here. The source made the active and inactive calls. The call rests on the fitted dose curve; in most records, active means well fitted curve in the direction sought with a large enough effect; inconclusive means small, poorly fitted or top-dose-only effect, or another doubt; inactive means no such curve, though single readings can be large; an effect the other way counts as inactive or inconclusive.
# Legend:
# [1] = qHTS assay to identify small molecule inhibitors of chordoma cells - UCH-2 (AID 1259356); further: series mostly up to about 46 µM
# [2] = P-glycoprotein substrates identified in KB-8-5-11 adenocarcinoma cell line, qHTS therapeutic library screen (AID 1346987); conditions: outcome: dose series up to 44.5 µM unless noted; further: series mostly up to about 44 µM; nearly all actives have a fitted effect of over 65% in size
# How it was run: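 In this qHTS, P-gp-rich KB-8-5-11 cells received library compounds across a concentration range. Viability was quantified by luminescence after 72 h at 37 degree C.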
Compound,Potency [1],Potency [2]
NC[C@H]1O[C@H](O[C@H]2[C@H](O)[C@@H](O[C@H]3O[C@H](CO)[C@@H](O)[C@H](N)[C@H]3O)[C@H](N)C[C@@H]2N)[C@H](O)[C@@H](O)[C@@H]1O,inactive,inactive
CCC(=O)OC(OP(=O)(CCCCc1ccccc1)CC(=O)N1C[C@H](C2CCCCC2)C[C@H]1C(=O)O)C(C)C (some centres undefined),inactive,inactive
NCC[C@H](O)C(=O)N[C@@H]1C[C@H](N)[C@@H](O[C@H]2O[C@H](CN)[C@@H](O)[C@H](O)[C@H]2O)[C@H](O)[C@H]1O[C@H]1O[C@H](CO)[C@@H](O)[C@H](N)[C@H]1O,inactive,inactive
COC(=O)C(CN)c1c[nH]c2ccc(OC)cc12 (centres undefined),inactive,inactive
CC(C)CN(C[C@@H](O)[C@H](Cc1ccccc1)NC(=O)O[C@@H]1CCOC1)S(=O)(=O)c1ccc(N)cc1,inactive,inactive
COC(=O)CC[C@H](N)C(=O)O,inactive,inactive
OC[C@H]1OC([S-])[C@H](O)[C@@H](O)[C@@H]1O.[Au+] (some centres undefined),inactive,inactive
C[C@@H]1C[C@H]2[C@@H]3C[C@H](F)C4=CC(=O)C=C[C@]4(C)[C@@]3(Cl)[C@@H](O)C[C@]2(C)[C@H]1C(=O)COC(=O)C(C)(C)C,inactive,inactive
N[C@H](CC(=O)O)C(=O)O,inactive,inactive
CC(=NCc1ccccc1)c1ccccc1O,inactive,inactive
O=C(O)COc1ccccc1/C=N/NC(=O)c1ccncc1,inactive,inactive
CC(=O)Nc1c(I)c(C(=O)N[C@H]2C(O)O[C@H](CO)[C@@H](O)[C@@H]2O)c(I)c(N(C)C(C)=O)c1I (some centres undefined),inactive,inactive
